# In ChEMBL document CHEMBL2218924, “A broad activity screen in support of a chemogenomic map for kinase signalling research and drug discovery” (Biochem J, 2013):
# Legend:
# [1] = target: Serine/threonine-protein kinase MRCK beta (Homo sapiens) (UniProt Q9Y5S2); settings: at 1 µM
# [2] = target: Serine/threonine-protein kinase MRCK beta (Homo sapiens) (UniProt Q9Y5S2); settings: at 10 µM
# [3] = target: Ribosomal protein S6 kinase alpha-4 (Homo sapiens) (UniProt O75676); settings: at 10 µM
# [4] = target: SRSF protein kinase 3 (Homo sapiens) (UniProt Q9UPE1); settings: at 10 µM
# [5] = target: T1, Serine/threonine-protein kinase 4 (Homo sapiens) (UniProt Q13043); settings: at 1 µM
# T1 sequence (whole entry): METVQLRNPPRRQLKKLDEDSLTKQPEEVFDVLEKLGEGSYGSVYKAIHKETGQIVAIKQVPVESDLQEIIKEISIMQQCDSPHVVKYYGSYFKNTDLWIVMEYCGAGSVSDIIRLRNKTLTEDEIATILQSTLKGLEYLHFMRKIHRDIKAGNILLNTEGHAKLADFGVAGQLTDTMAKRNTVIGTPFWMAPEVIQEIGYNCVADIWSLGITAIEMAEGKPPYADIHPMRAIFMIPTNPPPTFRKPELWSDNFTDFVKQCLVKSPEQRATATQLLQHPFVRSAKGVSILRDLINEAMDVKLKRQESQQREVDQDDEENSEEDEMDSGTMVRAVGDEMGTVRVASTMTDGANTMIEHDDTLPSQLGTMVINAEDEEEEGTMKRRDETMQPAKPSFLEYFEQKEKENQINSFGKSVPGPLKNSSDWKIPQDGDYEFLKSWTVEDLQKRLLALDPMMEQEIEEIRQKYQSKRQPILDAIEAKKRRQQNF
# [6] = target: T2, Serine/threonine-protein kinase 3 (Homo sapiens) (UniProt Q13188); settings: at 10 µM
# T2 sequence (whole entry): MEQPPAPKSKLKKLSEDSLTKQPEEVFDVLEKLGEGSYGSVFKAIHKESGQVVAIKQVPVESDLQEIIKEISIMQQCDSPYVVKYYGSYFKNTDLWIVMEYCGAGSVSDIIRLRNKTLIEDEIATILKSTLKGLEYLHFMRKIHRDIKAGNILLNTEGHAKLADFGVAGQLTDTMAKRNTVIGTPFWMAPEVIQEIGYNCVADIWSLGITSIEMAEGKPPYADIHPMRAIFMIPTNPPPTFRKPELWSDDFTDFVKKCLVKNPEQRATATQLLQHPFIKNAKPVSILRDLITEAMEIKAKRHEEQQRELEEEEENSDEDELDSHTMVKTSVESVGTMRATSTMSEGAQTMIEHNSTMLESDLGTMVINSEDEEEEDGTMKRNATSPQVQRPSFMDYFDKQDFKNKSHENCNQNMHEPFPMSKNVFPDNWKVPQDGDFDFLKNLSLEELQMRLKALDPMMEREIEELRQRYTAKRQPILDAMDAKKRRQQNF
# [7] = target: Serine/threonine-protein kinase 24 (Homo sapiens) (UniProt Q9Y6E0); settings: at 1 µM
# [8] = target: Serine/threonine-protein kinase 24 (Homo sapiens) (UniProt Q9Y6E0); settings: at 10 µM
# [9] = target: T3, Tyrosine-protein kinase Mer (Homo sapiens) (UniProt Q12866); settings: at 1 µM
# T3 sequence (whole entry): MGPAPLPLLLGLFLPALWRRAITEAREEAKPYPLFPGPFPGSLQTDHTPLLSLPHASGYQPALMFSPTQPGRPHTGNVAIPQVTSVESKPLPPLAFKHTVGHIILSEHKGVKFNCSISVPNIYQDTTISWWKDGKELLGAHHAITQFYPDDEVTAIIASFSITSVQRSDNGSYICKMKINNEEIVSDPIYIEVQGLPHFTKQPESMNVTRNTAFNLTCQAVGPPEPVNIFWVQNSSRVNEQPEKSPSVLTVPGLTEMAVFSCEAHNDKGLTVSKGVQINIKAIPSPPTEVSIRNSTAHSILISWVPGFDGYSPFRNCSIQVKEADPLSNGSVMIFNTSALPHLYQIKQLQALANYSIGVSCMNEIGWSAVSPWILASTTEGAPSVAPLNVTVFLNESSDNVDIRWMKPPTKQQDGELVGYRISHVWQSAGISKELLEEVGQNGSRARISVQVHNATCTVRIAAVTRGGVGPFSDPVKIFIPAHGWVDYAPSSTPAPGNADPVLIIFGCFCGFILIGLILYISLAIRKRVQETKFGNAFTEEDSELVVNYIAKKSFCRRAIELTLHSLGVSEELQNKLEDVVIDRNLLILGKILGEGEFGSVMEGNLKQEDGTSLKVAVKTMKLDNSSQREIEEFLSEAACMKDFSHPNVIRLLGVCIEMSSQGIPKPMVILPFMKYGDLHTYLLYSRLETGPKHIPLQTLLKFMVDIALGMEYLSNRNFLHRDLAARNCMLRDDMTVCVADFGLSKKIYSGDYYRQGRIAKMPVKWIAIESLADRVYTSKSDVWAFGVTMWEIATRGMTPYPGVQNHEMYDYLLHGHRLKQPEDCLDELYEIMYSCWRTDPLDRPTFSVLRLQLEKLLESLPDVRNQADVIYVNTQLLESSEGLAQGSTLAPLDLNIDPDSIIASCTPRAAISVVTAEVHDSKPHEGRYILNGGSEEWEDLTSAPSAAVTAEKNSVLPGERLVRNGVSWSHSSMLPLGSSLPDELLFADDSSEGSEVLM
# [10] = target: T3, Tyrosine-protein kinase Mer (Homo sapiens); settings: at 10 µM
# [11] = target: Hepatocyte growth factor receptor (Homo sapiens) (UniProt P08581); settings: at 1 µM
# [12] = target: Hepatocyte growth factor receptor (Homo sapiens) (UniProt P08581); settings: at 10 µM
# [13] = target: MAP kinase-interacting serine/threonine-protein kinase 2 (Homo sapiens) (UniProt Q9HBH9); settings: at 1 µM
# [14] = target: MAP kinase-interacting serine/threonine-protein kinase 2 (Homo sapiens) (UniProt Q9HBH9); settings: at 10 µM
# [15] = target: Ribosomal protein S6 kinase alpha-5 (Homo sapiens) (UniProt O75582); settings: at 1 µM
# [16] = target: Ribosomal protein S6 kinase alpha-5 (Homo sapiens) (UniProt O75582); settings: at 10 µM
# [17] = target: Ribosomal protein S6 kinase alpha-4 (Homo sapiens) (UniProt O75676); settings: at 1 µM
# [18] = target: SRSF protein kinase 3 (Homo sapiens) (UniProt Q9UPE1); settings: at 1 µM
# [19] = target: T1, Serine/threonine-protein kinase 4 (Homo sapiens); settings: at 10 µM
# [20] = target: T2, Serine/threonine-protein kinase 3 (Homo sapiens); settings: at 1 µM
# Chain of Ribosomal protein S6 kinase alpha-4 (Homo sapiens) (O75676 whole entry, looked up): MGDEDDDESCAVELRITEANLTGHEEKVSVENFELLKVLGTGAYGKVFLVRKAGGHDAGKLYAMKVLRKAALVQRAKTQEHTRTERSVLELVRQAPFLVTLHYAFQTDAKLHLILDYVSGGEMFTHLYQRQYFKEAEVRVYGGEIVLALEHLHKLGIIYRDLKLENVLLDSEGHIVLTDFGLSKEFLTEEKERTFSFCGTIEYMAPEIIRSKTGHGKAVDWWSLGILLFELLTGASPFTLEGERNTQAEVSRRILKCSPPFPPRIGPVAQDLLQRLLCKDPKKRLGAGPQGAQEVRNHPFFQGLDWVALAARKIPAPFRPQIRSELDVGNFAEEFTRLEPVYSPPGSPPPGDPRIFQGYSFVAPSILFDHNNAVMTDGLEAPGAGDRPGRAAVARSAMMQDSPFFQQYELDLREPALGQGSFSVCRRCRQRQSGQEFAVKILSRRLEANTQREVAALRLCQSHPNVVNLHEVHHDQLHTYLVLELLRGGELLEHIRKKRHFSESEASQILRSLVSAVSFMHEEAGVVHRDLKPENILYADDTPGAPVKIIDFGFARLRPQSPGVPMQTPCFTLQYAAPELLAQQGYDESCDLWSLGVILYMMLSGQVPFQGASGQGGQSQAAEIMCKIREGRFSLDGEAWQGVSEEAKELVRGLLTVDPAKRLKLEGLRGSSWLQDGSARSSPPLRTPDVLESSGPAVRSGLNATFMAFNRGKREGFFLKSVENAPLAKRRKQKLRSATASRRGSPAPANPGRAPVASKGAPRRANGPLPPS
# Chain of Hepatocyte growth factor receptor (Homo sapiens) (P08581 whole entry): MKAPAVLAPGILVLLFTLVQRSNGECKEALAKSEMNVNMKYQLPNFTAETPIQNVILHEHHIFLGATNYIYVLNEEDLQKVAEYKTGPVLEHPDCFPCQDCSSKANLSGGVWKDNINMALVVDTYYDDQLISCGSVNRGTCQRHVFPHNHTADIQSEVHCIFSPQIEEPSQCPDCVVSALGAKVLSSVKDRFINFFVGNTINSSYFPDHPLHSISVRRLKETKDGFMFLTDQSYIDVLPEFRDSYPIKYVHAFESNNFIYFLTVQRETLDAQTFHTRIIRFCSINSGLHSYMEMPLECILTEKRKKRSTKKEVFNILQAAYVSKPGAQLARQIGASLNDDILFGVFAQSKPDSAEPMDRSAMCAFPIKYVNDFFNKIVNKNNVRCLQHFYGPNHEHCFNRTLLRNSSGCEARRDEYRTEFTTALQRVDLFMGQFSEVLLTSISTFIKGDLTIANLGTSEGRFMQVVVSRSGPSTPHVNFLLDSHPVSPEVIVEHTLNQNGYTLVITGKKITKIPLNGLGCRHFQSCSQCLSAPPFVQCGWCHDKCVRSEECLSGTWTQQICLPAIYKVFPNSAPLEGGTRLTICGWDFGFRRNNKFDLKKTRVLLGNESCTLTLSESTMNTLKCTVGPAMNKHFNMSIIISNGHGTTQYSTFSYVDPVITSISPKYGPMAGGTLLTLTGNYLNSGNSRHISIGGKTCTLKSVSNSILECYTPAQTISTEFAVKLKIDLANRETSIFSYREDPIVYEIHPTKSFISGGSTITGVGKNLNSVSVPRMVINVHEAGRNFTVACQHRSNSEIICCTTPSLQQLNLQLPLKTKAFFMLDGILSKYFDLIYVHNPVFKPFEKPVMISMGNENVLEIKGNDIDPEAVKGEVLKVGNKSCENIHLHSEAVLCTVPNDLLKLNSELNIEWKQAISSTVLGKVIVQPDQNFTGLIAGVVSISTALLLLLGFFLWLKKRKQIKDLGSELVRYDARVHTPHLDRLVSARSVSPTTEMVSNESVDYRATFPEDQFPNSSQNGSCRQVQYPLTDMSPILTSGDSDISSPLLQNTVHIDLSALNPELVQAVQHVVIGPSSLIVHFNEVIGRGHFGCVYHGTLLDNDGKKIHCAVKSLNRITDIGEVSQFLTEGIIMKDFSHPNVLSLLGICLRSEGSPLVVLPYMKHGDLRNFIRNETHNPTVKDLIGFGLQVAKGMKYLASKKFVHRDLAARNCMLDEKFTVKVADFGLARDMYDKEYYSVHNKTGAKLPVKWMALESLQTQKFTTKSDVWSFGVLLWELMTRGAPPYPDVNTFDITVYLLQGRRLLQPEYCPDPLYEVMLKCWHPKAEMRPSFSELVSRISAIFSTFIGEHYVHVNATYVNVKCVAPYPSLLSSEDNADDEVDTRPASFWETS
# Chain of Serine/threonine-protein kinase 24 (Homo sapiens) (Q9Y6E0 whole entry, looked up): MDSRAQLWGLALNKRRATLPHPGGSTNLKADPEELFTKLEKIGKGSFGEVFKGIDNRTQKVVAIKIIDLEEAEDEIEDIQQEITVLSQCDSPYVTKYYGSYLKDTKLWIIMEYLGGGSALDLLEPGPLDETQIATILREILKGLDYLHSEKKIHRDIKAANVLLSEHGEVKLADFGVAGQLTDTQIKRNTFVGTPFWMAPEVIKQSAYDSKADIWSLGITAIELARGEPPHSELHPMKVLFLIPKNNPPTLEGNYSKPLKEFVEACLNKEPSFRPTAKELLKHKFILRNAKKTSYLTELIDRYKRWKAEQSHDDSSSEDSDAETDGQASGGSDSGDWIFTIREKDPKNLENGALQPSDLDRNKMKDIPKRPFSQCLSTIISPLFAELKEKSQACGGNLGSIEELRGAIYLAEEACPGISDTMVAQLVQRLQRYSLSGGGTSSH
# Chain of SRSF protein kinase 3 (Homo sapiens) (Q9UPE1 whole entry): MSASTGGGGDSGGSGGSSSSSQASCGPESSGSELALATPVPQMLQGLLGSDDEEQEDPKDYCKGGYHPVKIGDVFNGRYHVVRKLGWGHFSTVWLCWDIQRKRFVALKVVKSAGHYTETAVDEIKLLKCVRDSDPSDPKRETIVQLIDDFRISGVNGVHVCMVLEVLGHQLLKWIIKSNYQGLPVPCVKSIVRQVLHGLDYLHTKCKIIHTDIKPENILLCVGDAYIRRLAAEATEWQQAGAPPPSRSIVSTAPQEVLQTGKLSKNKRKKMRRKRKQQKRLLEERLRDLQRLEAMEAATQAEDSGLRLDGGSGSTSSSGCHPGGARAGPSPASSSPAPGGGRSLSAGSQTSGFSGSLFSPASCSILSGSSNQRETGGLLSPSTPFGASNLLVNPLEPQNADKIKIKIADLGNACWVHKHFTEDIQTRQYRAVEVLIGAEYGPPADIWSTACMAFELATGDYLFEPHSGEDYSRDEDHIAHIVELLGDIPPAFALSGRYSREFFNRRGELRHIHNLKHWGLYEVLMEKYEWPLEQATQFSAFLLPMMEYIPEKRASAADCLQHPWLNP
# Chain of MAP kinase-interacting serine/threonine-protein kinase 2 (Homo sapiens) (Q9HBH9 whole entry, looked up): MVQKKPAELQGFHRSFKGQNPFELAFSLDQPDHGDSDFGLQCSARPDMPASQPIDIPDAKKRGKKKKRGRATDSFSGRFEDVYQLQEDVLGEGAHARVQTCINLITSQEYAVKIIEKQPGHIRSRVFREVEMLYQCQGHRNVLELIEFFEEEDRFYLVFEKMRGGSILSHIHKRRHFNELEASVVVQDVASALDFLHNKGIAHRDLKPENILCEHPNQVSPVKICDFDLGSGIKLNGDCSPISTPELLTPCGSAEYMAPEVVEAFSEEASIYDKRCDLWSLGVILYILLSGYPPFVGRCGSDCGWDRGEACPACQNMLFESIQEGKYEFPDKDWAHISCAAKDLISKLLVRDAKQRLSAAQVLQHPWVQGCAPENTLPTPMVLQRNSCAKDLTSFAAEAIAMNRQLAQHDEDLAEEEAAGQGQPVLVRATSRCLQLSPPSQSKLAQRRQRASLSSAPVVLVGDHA
# Chain of Ribosomal protein S6 kinase alpha-5 (Homo sapiens) (O75582 whole entry, looked up): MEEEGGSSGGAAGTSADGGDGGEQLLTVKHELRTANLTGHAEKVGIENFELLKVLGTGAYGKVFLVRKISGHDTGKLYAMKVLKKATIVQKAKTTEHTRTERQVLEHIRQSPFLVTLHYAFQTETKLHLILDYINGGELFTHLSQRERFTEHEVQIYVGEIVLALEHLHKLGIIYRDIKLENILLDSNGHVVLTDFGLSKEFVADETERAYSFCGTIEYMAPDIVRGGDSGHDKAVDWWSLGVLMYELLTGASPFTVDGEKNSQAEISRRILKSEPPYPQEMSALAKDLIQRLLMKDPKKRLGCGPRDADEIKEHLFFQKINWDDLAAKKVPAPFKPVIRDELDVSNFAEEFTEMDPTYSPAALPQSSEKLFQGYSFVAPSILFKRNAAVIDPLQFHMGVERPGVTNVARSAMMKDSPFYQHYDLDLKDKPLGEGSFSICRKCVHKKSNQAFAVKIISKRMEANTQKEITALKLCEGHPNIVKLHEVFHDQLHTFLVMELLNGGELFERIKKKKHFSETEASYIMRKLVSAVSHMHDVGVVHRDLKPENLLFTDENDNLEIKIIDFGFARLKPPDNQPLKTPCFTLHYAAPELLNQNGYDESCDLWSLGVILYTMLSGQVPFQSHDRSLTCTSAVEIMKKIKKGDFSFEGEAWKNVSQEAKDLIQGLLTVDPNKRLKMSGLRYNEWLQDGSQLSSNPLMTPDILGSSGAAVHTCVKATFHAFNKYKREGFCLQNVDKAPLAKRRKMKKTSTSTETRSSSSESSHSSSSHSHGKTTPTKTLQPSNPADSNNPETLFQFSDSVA
smiles,measurement,setting,value
Nc1ncnc2c1cnn2-c1ccccc1,residual activity,[1],95%
same,residual activity,[2],83%
same,residual activity,[3],86%
same,residual activity,[4],23%
same,residual activity,[5],97%
same,residual activity,[6],93%
same,residual activity,[7],68%
same,residual activity,[8],84%
same,residual activity,[9],101%
same,residual activity,[10],92%
same,residual activity,[11],98%
same,residual activity,[12],85%
same,residual activity,[13],56%
same,residual activity,[14],22%
NCCNc1ncc(C(N)=O)c(Nc2cccc(C(F)(F)F)c2)n1,residual activity,[15],112%
same,residual activity,[16],77%
same,residual activity,[17],81%
same,residual activity,[3],81%
same,residual activity,[18],108%
same,residual activity,[4],75%
same,residual activity,[6],77%
same,residual activity,[8],63%
same,residual activity,[9],80%
same,residual activity,[10],26%
O=c1c(-c2ccc(F)cc2)c(-c2ccncc2)[nH]n1-c1ccc(Cl)cc1,residual activity,[8],79%
same,residual activity,[11],67%
same,residual activity,[12],28%
O=C1NC(=O)C(c2cn(CCCO)c3ncccc23)=C1c1cnccn1,residual activity,[5],77%
same,residual activity,[19],60%
same,residual activity,[20],92%
same,residual activity,[6],91%
same,residual activity,[7],73%
same,residual activity,[8],57%
same,residual activity,[9],89%
same,residual activity,[10],86%
same,residual activity,[13],76%
same,residual activity,[14],67%
COc1ccc(CNC(=O)Nc2ncc([N+](=O)[O-])s2)cc1,residual activity,[15],114%
same,residual activity,[16],129%
same,residual activity,[5],108%
same,residual activity,[19],105%
same,residual activity,[7],69%
same,residual activity,[8],80%
O=S(=O)(NCCNC/C=C/c1ccc(Br)cc1)c1cccc2cnccc12,residual activity,[2],66%
same,residual activity,[15],19%
same,residual activity,[16],3%
same,residual activity,[17],9%
same,residual activity,[3],2%
same,residual activity,[7],78%
same,residual activity,[8],52%
same,residual activity,[10],25%
N#Cc1c(NC(=O)c2cccc3ccccc23)sc2c1CCCC2,residual activity,[1],100%
same,residual activity,[3],99%
same,residual activity,[20],95%
same,residual activity,[6],91%
same,residual activity,[7],99%
same,residual activity,[8],84%
same,residual activity,[9],94%
CC(C)(C)c1nc2c3ccc(F)cc3c3c(=O)[nH]ccc3c2[nH]1,residual activity,[17],36%
same,residual activity,[3],44%
same,residual activity,[18],79%
same,residual activity,[5],8%
same,residual activity,[19],10%
same,residual activity,[20],14%
same,residual activity,[6],4%
same,residual activity,[7],41%
same,residual activity,[8],37%
same,residual activity,[9],29%
same,residual activity,[10],42%
same,residual activity,[13],66%
same,residual activity,[14],65%
Fc1ccc(-c2nc3n(c2-c2ccncc2)CCS3)cc1,residual activity,[1],99%
same,residual activity,[2],98%
same,residual activity,[17],95%
same,residual activity,[3],85%
same,residual activity,[20],99%
same,residual activity,[7],99%
same,residual activity,[8],89%
same,residual activity,[11],130%
same,residual activity,[12],100%
CCCCc1c(-c2ccc(OC)cc2)[nH]c2nccnc12,residual activity,[1],103%
same,residual activity,[15],111%
same,residual activity,[16],117%
same,residual activity,[18],102%
same,residual activity,[4],87%
same,residual activity,[5],71%
same,residual activity,[19],40%
same,residual activity,[6],68%
same,residual activity,[7],70%
same,residual activity,[8],60%
same,residual activity,[9],68%
same,residual activity,[10],80%
same,residual activity,[11],118%
